# CaV13 ICDI inh: Primary screen for inhibitors of IQ motif and Ca2+-dependent inactivation inhibitor domain binding in CACNA1D, Förster resonance energy transfer in living cells, …. HEK cells, CFP/YFP FRET ICDI-IQ, plate reader, 10 min; percent FRET-ratio fall versus neutral wells. inhibition, % at 12.3 µM. actives 0.098% (n = 340,000);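 active = mean replicate inhibition of at least 30% and at least 1% of replicates passing that level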;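 also: 0% = median of the neutral control wells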
# PDI inh: blocks human protein disulfide isomerase activity | PDI insulin aggregation turbidity, A650, 90 min | inhibition, % at 10 µM | actives 0.052% (n = 350,000);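 active = mean inhibition across replicates of 30% or more, whatever share of single replicates reach that level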
# Target sequence (P07237 whole entry, looked up): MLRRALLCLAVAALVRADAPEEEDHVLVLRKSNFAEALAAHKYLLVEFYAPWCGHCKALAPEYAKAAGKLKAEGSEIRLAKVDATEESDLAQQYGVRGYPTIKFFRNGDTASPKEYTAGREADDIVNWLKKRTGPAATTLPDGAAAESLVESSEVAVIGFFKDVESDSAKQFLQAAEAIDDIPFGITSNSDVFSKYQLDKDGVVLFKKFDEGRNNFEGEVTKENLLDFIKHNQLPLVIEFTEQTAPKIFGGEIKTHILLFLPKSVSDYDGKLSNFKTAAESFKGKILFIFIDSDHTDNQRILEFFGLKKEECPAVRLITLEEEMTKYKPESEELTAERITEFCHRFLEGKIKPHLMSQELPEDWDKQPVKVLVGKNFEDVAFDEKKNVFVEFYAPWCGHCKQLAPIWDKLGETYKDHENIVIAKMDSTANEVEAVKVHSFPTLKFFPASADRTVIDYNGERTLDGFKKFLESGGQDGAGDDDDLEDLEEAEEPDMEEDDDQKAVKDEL
# ERAP1 HTS inh: blocks human ERAP1 aminopeptidase activity; AID 652197; Q9NZ08; recombinant ERAP1, Leu-AMC fluorescence, 60 min; actives 0.15% (n = 340,000); inhibition, % at 10.7 µM;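 active = mean replicate inhibition of at least 30%, or all replicates individually reaching that 30% level; inactive = mean below 30% and not every replicate reaching it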;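 also: 0% = neutral control wells and 100% = L-leucinethiol positive control wells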
# PglD DTNB: blocks C. jejuni PglD acetyltransferase activity; purified PglD enzyme, DTNB colorimetric CoA detection; inhibition, % at 12.5 µM; actives 0.098% (n = 360,000); in the data active = inhibition above about 16%, passing the limit was not always enough
# PGC1a acetyl inh: PGC1a acetylation modulation, inhibitor mode; inhibition, % at 15.6 µM; AID 651687; U2OS PGC1a acetylation, AlphaScreen anti-acetyl-lysine; with virally co-expressed GCN5 acetyltransferase; actives 0.17% (n = 350,000);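 active = every replicate shows inhibition of at least 40%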;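 also: 0% = neutral control wells and 100% = positive control wells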
# ERp5 block: blocks human ERp5 reductase activity on insulin; inhibition, % at 9.99 µM; ERp5 insulin aggregation, absorbance 650 nm, 90 min; Q15084; actives 0.05% (n = 350,000); AID 651711;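 active = mean replicate inhibition above about 25%, with every replicate also reaching it, limit read from the data, passing the limit was not always enough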
# * = called active by the depositor; . = no result shown. Shown are actives, neighbours in structure and some others; about 0.46% of the full set was active somewhere.
SMILES,CaV13 ICDI inh,PDI inh,ERAP1 HTS inh,PglD DTNB,PGC1a acetyl inh,ERp5 block
C[C@H](CO)N1C[C@H](C)[C@@H](CN(C)C(=O)Nc2ccc(F)cc2)OCCCC[C@H](C)Oc2ccc(NC(=O)CCCN(C)C)cc2C1=O,.,.,1,1,7,2
C[C@@H]1CN([C@@H](C)CO)S(=O)(=O)c2ccc(-c3cccnc3)cc2O[C@@H]1CN(C)C(=O)CC1CC1,.,.,-4,-2,8,-1
CCOC(=O)C1=Nc2ccccc2C1=[N+]=[N-],-3,-3,.,.,45*,.
COCCn1c(=N)c(S(=O)(=O)c2ccc(Br)cc2)cc2c(=O)n3ccccc3nc21,3,-7,-3,0,5,12
CCC(=O)N1C(C(=O)NCc2ccc(OC)cc2)CSC1c1ccc(OC)cc1 (stereo not given),45*,-2,.,-7,1,-1
CNC(=O)C[C@@H]1CC[C@H]2[C@@H](COc3ccc(NC(=O)Nc4cccc(Cl)c4)cc3C(=O)N2C)O1,.,.,0,1,-2,-4
COc1ccc2nc(Cl)c(C3CC(c4ccco4)=NN3C(=O)CCC(=O)O)cc2c1 (stereo not given),-5,17,.,.,.,.
N=c1sccn1CC(=O)Nc1ccccc1Sc1ccccc1,-4,-9,-2,.,73*,1
Cc1ccc(-c2nc(NC(=O)c3nn(C)cc3[N+](=O)[O-])sc2C)cc1C,-9,1,-1,-3,91*,8
COc1cc(/C=C/C=C2/CC/C(=C/C=C/c3ccc(O)c(OC)c3)C2=O)ccc1O,-6,39*,4,.,-4,1
CC(=O)c1cccc(-n2nnnc2SCC(=O)NNC(=O)C(C)C)c1,-40,-3,5,-3,85*,11
O=C1CCC(=O)N1c1nc2nc(-c3ccccc3)cc(-c3ccccc3)n2n1,-5,33*,.,0,-3,.
CC(C)(C)[S@@](=O)N1Cc2cc(C(=O)N3CCOCC3)nc(-c3cccc(-c4ccccc4F)c3)c2[C@H]1CCO,.,.,0,2,-1,3
O=C1C(N2CCOCC2)=C(n2nnc3ccccc32)C(=O)c2ccccc21,-3,11,.,2,61*,.
C[C@@H]1CN([C@@H](C)CO)C(=O)Cc2cc(N(C)C)ccc2O[C@H]1CN(C)Cc1ccc(Oc2ccccc2)cc1,.,.,.,.,-16,.
COc1ccc(CN2CCCC(C(=O)N(C)Cc3ccccc3)C2)cc1OC (stereo not given),-1,-10,.,0,-6,.
OC[C@@H]1[C@H](c2ccc(C#CC3CCCC3)cc2)[C@H]2CN(CCC(F)(F)F)CCCCN12,.,.,1,4,81*,3
C[C@H]1CN([C@@H](C)CO)C(=O)Cc2cc(NC(=O)c3ccncc3)ccc2O[C@@H]1CN(C)S(=O)(=O)c1cn(C)cn1,.,.,0,-2,-2,10
CC(Oc1ccc2c3c(c(=O)oc2c1)CCC3)C(=O)N[C@@H](Cc1ccccc1)C(=O)O (stereo not given in full),.,.,15,0,75*,1
CCCNC(=O)N1CC2(CCN(Cc3ccccn3)CC2)c2c(n(C)c3cc(OC)ccc23)[C@H]1CO,.,.,1,.,-7,6
COc1ccc(S(=O)(=O)N(C)C[C@@H]2Oc3c(NS(=O)(=O)c4cn(C)cn4)cccc3C(=O)N([C@@H](C)CO)C[C@H]2C)cc1,.,.,1,-1,5,0
Cc1cc(/C=C2\C(=N)N3N=C(C(C)C)SC3=NC2=O)c(C)n1Cc1ccccc1,-20,13,.,6,49*,6
COc1ccc2c3c([nH]c2c1)[C@H](CO)N(C(=O)Nc1ccc(F)cc1)CC31CN(Cc2nccs2)C1,.,.,-1,.,-19,-2
C[C@H](CO)N1C[C@H](C)[C@@H](CN(C)C(=O)c2cccc(F)c2)Oc2ncc(-c3ccccc3)cc2C1=O,.,.,.,.,-28,.
Cc1cccc(-n2c(=O)cc(N3CCN(c4ccc(F)cc4)CC3)[nH]c2=O)c1,-6,8,-3,-4,55*,2
CCSc1nnc(NC(=O)CSC2=NCCS2)s1,-1,-2,-1,.,94*,0

# High-throughput results (PubChem)
